Data published in PubChem BioAssay (Tox21).
Records with an inconclusive call do not appear. Activity calls are given as the source filed them. Unless noted, the call rests on the fitted dose curve; in most records, active means well fitted cell-killing curve with a large enough effect in the repeat runs; inconclusive means weak or mixed curves; inactive means flat fitted curve, though single readings scatter.

Biological target: Androgen receptor (Homo sapiens) (UniProt P10275)
Assay: qHTS assay to identify small molecule agonists of the androgen receptor (AR) signaling pathway in the presence of an antagonist (AID 1259381; calls by dose curve; further: nearly all actives have a fitted effect of over 15% in size)
Details: MDA-kb2 MMTV-luciferase, AR agonist + nilutamide, 16 h; series mostly up to 42.5 µM; activation: at the top concentration
In short: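 Cells are MDA-kb2 (human breast carcinoma, MMTV-luc, AR/GR responsive). Nilutamide is present at 3.0uM final throughout; compounds are added at 15 concentrations and incubated 16hr at 37C before ONE-Glo luminescence detection.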
On the % scale 0 is the no-effect control and ±100 the full control effect.

Chain of Androgen receptor (Homo sapiens) (P10275 whole entry, looked up): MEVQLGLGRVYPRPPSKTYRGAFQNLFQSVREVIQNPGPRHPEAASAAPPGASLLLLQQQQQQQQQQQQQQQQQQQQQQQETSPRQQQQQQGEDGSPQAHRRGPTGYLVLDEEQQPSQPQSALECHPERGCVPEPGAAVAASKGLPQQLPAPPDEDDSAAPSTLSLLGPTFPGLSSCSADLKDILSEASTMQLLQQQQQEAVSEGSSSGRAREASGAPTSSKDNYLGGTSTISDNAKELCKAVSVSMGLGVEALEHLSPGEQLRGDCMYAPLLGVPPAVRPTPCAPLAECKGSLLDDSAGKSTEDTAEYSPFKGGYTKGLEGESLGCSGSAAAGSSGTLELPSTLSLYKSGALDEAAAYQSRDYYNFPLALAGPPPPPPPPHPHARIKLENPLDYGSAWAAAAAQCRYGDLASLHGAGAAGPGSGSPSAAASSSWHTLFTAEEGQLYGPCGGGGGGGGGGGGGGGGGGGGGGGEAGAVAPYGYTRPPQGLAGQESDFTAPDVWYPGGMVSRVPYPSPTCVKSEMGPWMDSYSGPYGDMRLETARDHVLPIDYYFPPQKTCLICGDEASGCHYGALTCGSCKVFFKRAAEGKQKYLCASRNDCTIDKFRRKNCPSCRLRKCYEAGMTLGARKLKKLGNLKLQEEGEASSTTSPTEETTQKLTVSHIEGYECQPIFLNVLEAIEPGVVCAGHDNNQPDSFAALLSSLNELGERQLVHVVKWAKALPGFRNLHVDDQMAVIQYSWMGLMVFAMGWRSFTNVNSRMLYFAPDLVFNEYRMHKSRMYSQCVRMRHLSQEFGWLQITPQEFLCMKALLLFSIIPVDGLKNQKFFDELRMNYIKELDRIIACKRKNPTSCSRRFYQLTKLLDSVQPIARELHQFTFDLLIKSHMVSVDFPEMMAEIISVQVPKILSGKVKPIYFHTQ

Compound | activation
CC(=O)N[C@H]1[C@H]([C@H](O)[C@H](O)CO)OC(C(=O)O)=C[C@@H]1N=C(N)N | 7.21% (inactive)
Cc1ccc(C(=O)c2ccc(CC(=O)O)n2C)cc1 | -0.135% (inactive)
Cc1coc2ccccc2c1=O | 1.43% (inactive)

Tested on: not listed separately
Assay: qHTS assay to identify small molecule antagonists of the estrogen receptor beta (ER-beta) signaling pathway - cell viability counter screen (AID 1259382);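 further: HEK293T cells carrying ER-beta-UAS-bla reporter stimulated with estradiol; nearly all actives have a fitted effect of over 55% in size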
Details: ER-beta-UAS-bla HEK293T viability, CellTiter-Glo luminescence, 16 h; series mostly up to 92.4 µM; activity change, negative = cytotoxicity: at the top concentration
In short: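 Following a 6 hr plating period, HEK293T cells carrying a UAS-driven beta-lactamase reporter under ER-beta control received compounds and 1nM E2 (final). After 16 hr at 37C and 2 hr substrate loading, CellTiter-Glo luminescence indicated viability.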

Compound | activity change, negative = cytotoxicity
CCCCN1C=CN(C)C1 | -4.66% [at 19 µM] (inactive)
CCCC(C)C(=O)OCC (stereo not given) | 2.29% (inactive)
C[C@H]1C[C@H]2[C@@H]3CCC4=CC(=O)C=C[C@]4(C)[C@H]3C(=O)C[C@]2(C)[C@@]1(O)C(=O)CO | 11.3% [at 42.5 µM] (inactive)
CC[N+](C)(CC)CCOC(=O)C1c2ccccc2Oc2ccccc21 | -1.91% [at 42.5 µM] (inactive)
CO/N=C(\C(=O)N[C@@H]1C(=O)N2C(C(=O)O)=C(CSc3nc(=O)c(O)nn3C)CS[C@H]12)c1csc(N)n1 | 8.05% [at 42.5 µM] (inactive)
CC(=O)N[C@H]1[C@H]([C@H](O)[C@H](O)CO)OC(C(=O)O)=C[C@@H]1N=C(N)N | 9.36% [at 42.5 µM] (inactive)
CCOc1ccc2nc(S(N)(=O)=O)sc2c1 | 3.1% [at 42.5 µM] (inactive)
O=S(=O)(O)c1cccc2c(S(=O)(=O)O)cccc12 | 2.02% (inactive)
NC(=O)N[C@@H](CCC(=O)O)C(=O)O | 1.59% [at 42.5 µM] (inactive)
CNCC(O)c1ccc(O)c(O)c1 (stereo not given) | 1.62% [at 42.5 µM] (inactive)
[Ca+2] | -8.1% (inactive)
Nc1ccccn1 | -13.5% (inactive)
O=C(O)CC(C(=O)O)S(=O)(=O)O (stereo not given) | 6.18% (inactive)
CC(=O)C1CCCCC1=O (stereo not given) | 0.771% (inactive)
CO[C@@]1(NC(=O)C(C(=O)O)c2ccc(O)cc2)C(=O)N2C(C(=O)O)=C(CSc3nnnn3C)CO[C@@H]21 (stereo not given in full) | 9.09% [at 42.5 µM] (inactive)
O=S(=O)(O)c1cccc2ccccc12 | 4.79% (inactive)
CC[N+](CC)(CC(=O)Nc1c(C)cccc1C)Cc1ccccc1 (tested in a mixture with another compound) | 14.1% [at 42.5 µM] (inactive)
